In article PMC4336329 (PLoS ONE, 2015):
Among all 310,000 compounds or so, about 14,000 (4.5%) showed an effect of 50% or more. Effects have a minus sign here. What follows is part of a selection rich in strong results, with near analogues and random picks from the rest.

These compounds were tested against human ether-à-go-go-related gene (hERG) potassium channel (human, UniProt Q12809) (assay: primary screen, population patch clamp on CHO cells stably expressing hERG; higher = less effect of the substance).
Sequence of human ether-à-go-go-related gene (hERG) potassium channel (Q12809 whole entry, looked up): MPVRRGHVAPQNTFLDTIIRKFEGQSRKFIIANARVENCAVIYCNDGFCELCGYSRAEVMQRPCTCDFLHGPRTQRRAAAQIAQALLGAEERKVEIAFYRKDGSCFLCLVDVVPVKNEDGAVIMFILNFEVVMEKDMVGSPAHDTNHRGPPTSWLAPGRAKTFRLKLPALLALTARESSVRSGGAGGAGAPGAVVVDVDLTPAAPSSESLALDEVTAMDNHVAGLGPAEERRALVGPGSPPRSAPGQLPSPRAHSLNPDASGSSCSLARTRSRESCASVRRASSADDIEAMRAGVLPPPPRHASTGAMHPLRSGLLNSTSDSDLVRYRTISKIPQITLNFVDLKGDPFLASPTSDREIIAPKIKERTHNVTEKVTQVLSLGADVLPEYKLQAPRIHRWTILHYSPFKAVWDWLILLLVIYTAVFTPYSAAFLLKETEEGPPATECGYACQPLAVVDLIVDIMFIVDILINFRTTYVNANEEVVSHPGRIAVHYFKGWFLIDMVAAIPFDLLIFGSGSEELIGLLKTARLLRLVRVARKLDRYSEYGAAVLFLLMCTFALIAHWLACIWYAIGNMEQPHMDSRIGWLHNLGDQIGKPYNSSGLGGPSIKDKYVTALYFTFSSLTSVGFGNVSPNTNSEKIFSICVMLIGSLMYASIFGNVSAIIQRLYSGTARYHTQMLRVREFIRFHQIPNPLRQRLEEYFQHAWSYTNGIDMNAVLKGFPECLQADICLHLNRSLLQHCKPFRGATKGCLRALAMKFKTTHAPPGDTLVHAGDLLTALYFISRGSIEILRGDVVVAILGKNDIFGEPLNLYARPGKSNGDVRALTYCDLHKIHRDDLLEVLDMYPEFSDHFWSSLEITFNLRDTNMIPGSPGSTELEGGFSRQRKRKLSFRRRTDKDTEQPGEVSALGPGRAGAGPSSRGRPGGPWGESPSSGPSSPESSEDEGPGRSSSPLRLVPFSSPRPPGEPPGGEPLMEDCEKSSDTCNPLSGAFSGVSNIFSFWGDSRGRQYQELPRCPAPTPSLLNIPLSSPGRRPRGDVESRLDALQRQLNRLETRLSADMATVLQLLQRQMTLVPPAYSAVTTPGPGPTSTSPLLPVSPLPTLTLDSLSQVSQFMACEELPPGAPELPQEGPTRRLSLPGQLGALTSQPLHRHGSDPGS
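Note: peak tail current of the secondary pulse compared with the same well before compound.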

Compared with `Fc1ccc(C2=CCN(C(c3cccs3)c3nnnn3CCc3ccccc3)CC2)cc1` (stereo not drawn), `Cc1cccc2cc(C(c3nnnn3Cc3ccccc3)N3CCN(c4ccccc4)CC3)c(=O)[nH]c12` (stereo not drawn) is lower in “hERG current change (%, negative = inhibition) at 10uM” value: -0.341% for the first, -29.1% for the second.

Going from `O=C(CCC(=O)c1cccs1)Nc1ccccc1F` to `O=C(Cc1cccs1)Nc1nnc(COc2ccccc2)s1`, the “hERG current change (%, negative = inhibition) at 10uM” value rises from 3.01% to 3.05%.

First: COc1ccc(C(=O)CCC(=O)NCCc2c[nH]c3ccccc23)cc1OC
Second: COCCNC(=O)CN(c1ccc(OC)c(OC)c1)S(=O)(=O)c1ccc(C)cc1
The “hERG current change (%, negative = inhibition) at 10uM” value of the first is higher: 21.2% for the first, -8.68% for the second.

First: Cc1cccc(C)c1NC(=O)c1ccc(CN2CCc3ccccc3C2)cc1
Second: Cc1ccc(S(=O)(=O)N(Cc2ccc(Cl)cc2)c2ccccc2C(=O)NCc2ccco2)cc1
The “hERG current change (%, negative = inhibition) at 10uM” value of the first is higher: 4.57% for the first, -10.8% for the second.

Compared with `Cc1nn(CC(=O)N2CCCCCC2)c(=O)c2cc3occc3n12`, `CN(c1ccc(C(=O)N2CCCCCC2)cc1)S(=O)(=O)c1ccc(Cl)cc1` is lower in “hERG current change (%, negative = inhibition) at 10uM” value: 14.6% for the first, -63% for the second.

Compared with `Cc1cc(NC(=O)c2cc(-c3ccc(Br)cc3)on2)no1`, `Cc1cc(-n2c(C)cc(C(=O)CSc3nnnn3-c3ccc(Cl)cc3)c2C)no1` is lower in “hERG current change (%, negative = inhibition) at 10uM” value: 17.6% for the first, -3.04% for the second.

Compared with `COc1ccc(CCNC(=O)c2ccccc2OCc2c(C)noc2C)cc1`, `COc1ccc(-n2nc(C(=O)NCC(=O)NC(C)C)c3ccccc3c2=O)cc1` is higher in “hERG current change (%, negative = inhibition) at 10uM” value: -26.4% for the first, 13.7% for the second.

Compared with `NS(=O)(=O)c1ccc(NC(=O)/C=C/c2ccccc2Cl)cc1`, `O=C(COc1ncnc2ccccc12)N1CCN(S(=O)(=O)c2ccc(Cl)cc2)CC1` is lower in “hERG current change (%, negative = inhibition) at 10uM” value: 9.54% for the first, -9.26% for the second.

Compared with `CN=C(Nc1cc(C)nn1-c1ccccc1)c1ccc(F)cc1`, `CN(C)/C=C(/C(=O)c1ccc(Cl)c(Cl)c1)c1nnnn1-c1ccccc1` is higher in “hERG current change (%, negative = inhibition) at 10uM” value: -9.94% for the first, 9.85% for the second.

Compared with `COc1cc(SC)ccc1C(=O)Nc1cccc(S(=O)(=O)NC2=NCCCCC2)c1`, `CN(c1ccc(C(=O)N2CCCCC2)cc1)S(=O)(=O)c1ccccc1` is lower in “hERG current change (%, negative = inhibition) at 10uM” value: 4.08% for the first, -10.8% for the second.

Going from `CN(c1ccc(OCC(=O)O)cc1)S(=O)(=O)c1ccc2ccccc2c1` to `COCCNC(=O)COc1ccc(N(C)S(=O)(=O)c2ccc3ccccc3c2)cc1`, the “hERG current change (%, negative = inhibition) at 10uM” value falls from 16.1% to -62%.

Compared with `O=C(COc1ccc(S(=O)(=O)N2CCCC2)cc1)NCc1cccnc1`, `O=C(COc1ccc(S(=O)(=O)N2CCCCC2)cc1)NCc1cccnc1` is higher in “hERG current change (%, negative = inhibition) at 10uM” value: -3.42% for the first, 3.06% for the second.

Going from `Cc1ccc(S(=O)(=O)N(Cc2ccc(Cl)cc2)c2ccccc2C(=O)NCc2cccnc2)cc1` to `Cc1ccc(S(=O)(=O)N(Cc2ccccc2)c2ccccc2C(=O)NCc2cccnc2)cc1`, the “hERG current change (%, negative = inhibition) at 10uM” value rises from -52% to -33.2%.

First: O=C(COc1ccc(S(=O)(=O)N2CCCC2)cc1Cl)NCc1cccnc1
Second: CN(c1ccc(OCC(=O)NCc2cccnc2)cc1)S(=O)(=O)c1ccc(Cl)cc1
The “hERG current change (%, negative = inhibition) at 10uM” value of the first is higher: -55% for the first, -58.4% for the second.

Compared with `CCOc1ccc(S(=O)(=O)N(C)c2ccc(OCC(=O)NCc3cccnc3)cc2)cc1`, `CCOc1ccc(S(=O)(=O)N(CC(=O)NCc2cccnc2)c2ccc(C)cc2)cc1` is lower in “hERG current change (%, negative = inhibition) at 10uM” value: -21.5% for the first, -66.9% for the second.

Compared with `CN(c1ccc(OCC(=O)OCC(=O)NCc2ccco2)cc1)S(=O)(=O)c1ccc2ccccc2c1`, `CN(c1ccc(OCC(=O)NCCc2ccccc2)cc1)S(=O)(=O)c1ccc(Cl)cc1` is higher in “hERG current change (%, negative = inhibition) at 10uM” value: 2.22% for the first, 15.2% for the second.

Going from `COc1cc(/C=C/c2ccc3c(Br)cc(Br)c(O)c3n2)ccc1O` to `COc1ccc2c(c1)c(/C=C/c1cc[n+](C)cc1)cn2C.[I-]`, the “hERG current change (%, negative = inhibition) at 10uM” value falls from 17.2% to 12.9%.

Compared with `O=C(CSc1ccc([N+](=O)[O-])cn1)Nc1ccc(N2CCOCC2)c(Cl)c1`, `O=C(CN1C(=O)NC2(CCc3ccccc32)C1=O)Nc1cc(C(F)(F)F)ccc1N1CCOCC1` (stereo not drawn) is higher in “hERG current change (%, negative = inhibition) at 10uM” value: -33.2% for the first, -5.15% for the second.

First: CCc1nnc(NC(=O)CSc2nnnn2-c2cccc(C(=O)OC)c2)s1
Second: CCn1cc(/C=C(\NC(=O)c2ccccc2OC)C(=O)NCCCN2CCOCC2)c2ccccc21
The “hERG current change (%, negative = inhibition) at 10uM” value of the first is higher: 8.39% for the first, -7.61% for the second.

First: Cc1nc(Cl)c2c(n1)NC1=C(O2)C(=O)CCC1
Second: COc1ccc(C2C3=C(CCCC3=O)Nc3nc(SCc4ccc(C(=O)O)cc4)nn32)cc1OC (stereo not drawn)
The “hERG current change (%, negative = inhibition) at 10uM” value of the first is higher: 14.7% for the first, -3.79% for the second.

Compared with `COc1cccc(/C=C2\SC(=S)N(CCC(=O)NCCc3ccc(O)cc3)C2=O)c1`, `COCCNC(=O)CN(c1cccc(OC)c1)S(=O)(=O)c1ccc(C)cc1` is lower in “hERG current change (%, negative = inhibition) at 10uM” value: 3.18% for the first, -12.2% for the second.

Compared with `COc1ccc(Nc2nc(-c3sc(N)nc3C)cs2)cc1`, `COc1ccc(S(=O)(=O)N(C)c2ccc(C(=O)NCc3ccncc3)cc2)cc1` is lower in “hERG current change (%, negative = inhibition) at 10uM” value: 8.32% for the first, -18.8% for the second.

Compared with `O=C(NNC1=Nc2cccc3cccc1c23)c1ccc(Br)cc1`, `CN(c1ccc(C(=O)NCc2cccnc2)cc1)S(=O)(=O)c1ccc(Cl)cc1` is lower in “hERG current change (%, negative = inhibition) at 10uM” value: 4.78% for the first, -15.8% for the second.

Going from `COc1cccc(/C=N/NC(=O)COc2cccc3cccnc23)c1O` to `Cc1ccccc1OCC(=O)N/N=C/c1cccn1C`, the “hERG current change (%, negative = inhibition) at 10uM” value rises from 0.232% to 7.04%.

First: Cl.Cn1cccc1CNCCc1ccccc1
Second: CCc1ccc(N(CC(=O)NCc2cccnc2)S(=O)(=O)c2ccccc2)cc1
The “hERG current change (%, negative = inhibition) at 10uM” value of the first is higher: -1.74% for the first, -27% for the second.

Compared with `COc1ccc(N(CC(=O)NCCOc2ccccc2)S(=O)(=O)c2ccc(C)cc2)cc1`, `CCOc1ccc(N(CC(=O)NCc2ccccc2)S(=O)(=O)c2ccc(C)cc2)cc1` is higher in “hERG current change (%, negative = inhibition) at 10uM” value: -54.8% for the first, 4.04% for the second.

First: COCCNC(=O)CN(c1ccc(C)cc1)S(=O)(=O)c1ccccc1
Second: COc1ccc(S(=O)(=O)N(CC(=O)NCCCN(C)C)c2ccc(C)cc2)cc1OC
The “hERG current change (%, negative = inhibition) at 10uM” value of the first is higher: 9.01% for the first, -56.6% for the second.

Going from `CCOc1ccc(S(=O)(=O)N(CC)CC(=O)NCc2cccnc2)cc1` to `CCOc1ccc(S(=O)(=O)N(CC)CC(=O)NCc2ccncc2)cc1`, the “hERG current change (%, negative = inhibition) at 10uM” value rises from -38% to -13.2%.

Compared with `COc1ccc(S(=O)(=O)N(CC(=O)NCc2ccncc2)c2ccc(C)cc2)cc1OC`, `CCOc1ccc(S(=O)(=O)N(CC(=O)NCc2ccncc2)c2ccc(C)cc2)cc1` is lower in “hERG current change (%, negative = inhibition) at 10uM” value: -6.77% for the first, -56.5% for the second.

First: CN(c1ccc(C(=O)N2CCOCC2)cc1)S(=O)(=O)c1ccc(Cl)cc1
Second: CN(c1ccc(C(=O)NCc2ccncc2)cc1)S(=O)(=O)c1ccc(Cl)cc1
The “hERG current change (%, negative = inhibition) at 10uM” value of the first is higher: -34.2% for the first, -52.1% for the second.

First: CCCC(C)c1nc(C(N)=O)c2[nH]c(=O)n(-c3ccc(OC)c(OC)c3)c2n1 (stereo not drawn)
Second: COc1ccc(S(=O)(=O)N2CCCC(C(=O)NCc3ccco3)C2)cc1OC (stereo not drawn)
The “hERG current change (%, negative = inhibition) at 10uM” value of the first is higher: 12.6% for the first, 10.1% for the second.

Going from `CCc1ccc(NC(=O)C2CCN(S(=O)(=O)c3cnc[nH]3)CC2)cc1` to `CCOc1ccc(S(=O)(=O)N(CC(=O)Nc2cccnc2)c2ccc(F)cc2)cc1`, the “hERG current change (%, negative = inhibition) at 10uM” value falls from 9.27% to 2.96%.

Going from `COc1ccccc1NC(=O)Cn1cnc2sc(C(=O)Nc3cc(OC)c(OC)c(OC)c3)c(C)c2c1=O` to `COc1cc(/C(C)=N/N2CCN(c3ccccc3OC)CC2)ccc1O`, the “hERG current change (%, negative = inhibition) at 10uM” value falls from 27.8% to -9.07%.

Compared with `CCOC(=O)C1CCCCN1Cc1cc(OC)ccc1OC` (stereo not drawn), `COc1ccc(/C=N/n2c(=O)[nH]c3c([nH]c4ccc(Br)cc43)c2=O)cc1CN1CCOCC1` is higher in “hERG current change (%, negative = inhibition) at 10uM” value: 5.17% for the first, 5.45% for the second.

Compared with `O=C(NNc1cccc(Cl)n1)C(F)(F)F`, `CCOc1ccc(S(=O)(=O)N(CC(=O)NCc2cccnc2)c2ccc(F)cc2)cc1` is lower in “hERG current change (%, negative = inhibition) at 10uM” value: 17.2% for the first, -72.5% for the second.

Going from `O=S(=O)(c1cccc(Br)c1)N1CCN(C(=S)NCC2CCCO2)CC1` (stereo not drawn) to `CN(C)CCN(C(=O)c1ccc2c(c1)CCCC2)c1nc2cc3c(cc2s1)OCCO3.Cl`, the “hERG current change (%, negative = inhibition) at 10uM” value falls from 11.6% to 5.76%.

First: CCOc1ccc(N(CC(=O)NCc2cccnc2)S(=O)(=O)c2ccc(F)cc2)cc1
Second: Cc1ccc(N(C)S(=O)(=O)c2ccc(-c3cnc(C4CC4)o3)cc2)cc1
The “hERG current change (%, negative = inhibition) at 10uM” value of the first is lower: -13.6% for the first, 8.38% for the second.

Going from `Cc1c(C)c(C)c(CN2CCSCC2)c(C)c1C` to `CN(C)CCCN(C(=O)c1ccc2c(c1)CCCC2)c1nc2cc3c(cc2s1)OCO3.Cl`, the “hERG current change (%, negative = inhibition) at 10uM” value falls from 18.4% to -71%.

First: CN(C)CCCN(C(=O)c1ccc([N+](=O)[O-])o1)c1nc2cc3c(cc2s1)OCO3.Cl
Second: CN(C)CCCN(C(=O)c1ccc(C(=O)c2ccccc2)cc1)c1nc2cc3c(cc2s1)OCO3.Cl
The “hERG current change (%, negative = inhibition) at 10uM” value of the first is lower: -71.8% for the first, -56.3% for the second.

Compared with `CN(C)CCN(C(=O)c1ccc(C(=O)c2ccccc2)cc1)c1nc2cc3c(cc2s1)OCCO3.Cl`, `CN(C)CCN(C(=O)c1ccc(C(=O)c2ccccc2)cc1)c1nc2cc3c(cc2s1)OCO3.Cl` is higher in “hERG current change (%, negative = inhibition) at 10uM” value: -12.4% for the first, 3.43% for the second.

Compared with `CN(C)CCN(C(=O)c1ccc(N2C(=O)CCC2=O)cc1)c1nc2cc3c(cc2s1)OCO3.Cl`, `CCN(CC)CCN(C(=O)c1ccc2ccccc2c1)c1nc2cc3c(cc2s1)OCO3.Cl` is lower in “hERG current change (%, negative = inhibition) at 10uM” value: 0.227% for the first, -38.6% for the second.

First: CCN(CC)CCN(C(=O)c1ccc2ncsc2c1)c1nc2cc3c(cc2s1)OCO3.Cl
Second: CCN(CC)CCN(C(=O)c1ccc(C(=O)c2ccccc2)cc1)c1nc2cc3c(cc2s1)OCO3.Cl
The “hERG current change (%, negative = inhibition) at 10uM” value of the first is lower: -61.8% for the first, -43.8% for the second.
